Compound activity: PubChem BioAssay, several laboratories
Rows were chosen to be rich in hits. Some 4.1% of all compounds tested hit in one or more screens of this group.
Bfl-1 A1 inh: inhibitors of the anti-apoptotic protein A1, read as caspase activation; MEF A1-2A-BIM cells, Caspase-Glo 3/7 luminescence, 3 h; percent of clofoctol response, vehicle zero; caspase activation, % (concentration not given with the values); 0.066% of 330,000 active; AID 2462;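 active means over half of replicate activation scores above 10%, or exactly half above 10 with the replicate mean above 10; inconclusive means replicate mean below 10 yet half the replicates above 10; inactive means over half of replicates below 10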
CSC inhib: blocks cancer stem cells; cancer stem cell-like cells viability, luminescence; 1.1% of 300,000 active; inhibition, % at 7.5 µM; in the data active means inhibition above about 75%; inconclusive means no clear call, values can overlap the other calls; tested in HMLE shEcad cells
Mdm2 MdmX PPI: inhibitors of human Mdm2/MdmX interaction | 3% of 330,000 active | SaOS-2 split-luciferase Mdm2/MdmX complementation, luminescence | inhibition, % at 8 µM | AID 485346 | O15151+Q00987;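 active means inhibition of at least 50% at 8 µM in the primary screen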
Target sequence (O15151 whole entry, looked up): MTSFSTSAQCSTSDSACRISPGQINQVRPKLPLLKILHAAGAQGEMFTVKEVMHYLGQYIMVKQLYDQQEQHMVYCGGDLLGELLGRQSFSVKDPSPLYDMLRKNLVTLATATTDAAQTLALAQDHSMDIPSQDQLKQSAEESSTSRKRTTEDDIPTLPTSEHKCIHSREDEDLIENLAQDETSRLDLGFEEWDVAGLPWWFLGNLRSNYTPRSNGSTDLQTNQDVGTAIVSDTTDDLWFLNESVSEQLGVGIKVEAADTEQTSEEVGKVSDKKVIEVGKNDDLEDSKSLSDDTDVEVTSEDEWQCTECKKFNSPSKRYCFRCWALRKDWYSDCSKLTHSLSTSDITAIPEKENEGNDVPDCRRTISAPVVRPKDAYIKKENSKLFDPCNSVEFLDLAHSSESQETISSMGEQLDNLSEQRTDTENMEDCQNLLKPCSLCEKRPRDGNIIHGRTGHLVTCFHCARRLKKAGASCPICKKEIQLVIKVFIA
Target sequence (Q00987 whole entry, looked up): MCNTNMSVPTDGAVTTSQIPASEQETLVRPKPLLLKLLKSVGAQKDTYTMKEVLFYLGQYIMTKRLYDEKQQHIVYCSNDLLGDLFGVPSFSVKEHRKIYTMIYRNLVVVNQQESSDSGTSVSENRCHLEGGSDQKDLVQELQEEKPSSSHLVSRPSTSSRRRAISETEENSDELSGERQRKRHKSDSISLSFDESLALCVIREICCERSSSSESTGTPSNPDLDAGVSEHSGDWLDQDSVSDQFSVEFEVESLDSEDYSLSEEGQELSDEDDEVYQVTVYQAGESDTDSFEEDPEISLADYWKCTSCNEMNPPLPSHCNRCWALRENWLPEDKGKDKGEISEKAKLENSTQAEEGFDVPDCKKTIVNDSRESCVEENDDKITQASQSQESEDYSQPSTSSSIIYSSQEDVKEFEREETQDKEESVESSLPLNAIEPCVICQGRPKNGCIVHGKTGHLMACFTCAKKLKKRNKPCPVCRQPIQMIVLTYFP
Beta cell apopt: beta cell apoptosis inhibition; INS-1E cytokine-induced death, ATP luminescence, 48 h; percent of positive-control rescue, neutral wells zero; protection from apoptosis, % (test concentration not listed); 0.8% of 300,000 active; AID 435005;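 active means Every replicate reaches about 75%, or at least half do and their mean reaches it too, limit read from the data; inconclusive means At least half of replicates reach the limit but their mean does not; inactive means Under half of replicates reach the limit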;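 further: 0% = cytokine-treated negative control wells and 100% = positive control rescue; higher means more ATP so stronger rescue from cytokine killing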
aSyn 5UTR inh: MLPCN primary screen, SNCA 5' untranslated region; alpha-synuclein 5'UTR reporter, inhibitor activity; AID 1813; 0.82% of 300,000 active; inhibition, % (tested at 7.5 µM); in the data active means inhibition above about 60%; inconclusive means no clear call, values can overlap the other calls;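 further: H4 neuroglioblastoma cells stably carrying SNCA 5'UTR luciferase fusion; 0% = DMSO wells and 100% = positive control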
Mdm2-MdmX conf: confirmation of human Mdm2/MdmX interaction inhibitors | inhibition, % at 8 µM | shares compounds with Mdm2 MdmX PPI | Mdm2-MdmX binding, luminescent assay | 55% of 10,000 active; in the data active means inhibition above about 40%
Full FLuc ctr: counter-screen for Mdm2/MdmX inhibitors: full-length luciferase; inhibition, % at 8 µM; 77% of 6,200 active; SaOS-2 full-length luciferase counterscreen, luminescence; shares compounds with Mdm2 MdmX PPI;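 active means mean inhibition at 8 µM reaching about 37%, which flags the compound as non-specific, limit read from the data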;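 further: p53-null SaOS-2 cells with luciferase driven by a doxycycline-inducible promoter; compound on cells about two nights before reading with doxycycline added after day one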
Active calls of the source: *; ? = inconclusive; . = not tested or not shown.

SMILES	Bfl-1 A1 inh	CSC inhib	Mdm2 MdmX PPI	Beta cell apopt	aSyn 5UTR inh	Mdm2-MdmX conf	others
O=C(CN(Cc1ccccc1)C(=O)CCl)c1cccc(Br)c1	0	16	100*	10	.	80*	Full FLuc ctr=60*
CC(C)Cc1nc2oc3c(Cl)ncnc3c2c2c1CCC2	0	86*	100*	-3	33	70*	Full FLuc ctr=51*
CC1CCN(C(=O)CCN2C(=O)/C(=C/c3cccs3)SC2=S)CC1	0	37	83*	-12	-75	46*	Full FLuc ctr=20
C[C@@]12C(=O)Nc3cc(F)ccc3C(=O)N1[C@H]1c3cc(Br)ccc3OC[C@@H]1[C@@H]2c1ccccc1	0	68	56*	-11	.	51*	Full FLuc ctr=36*
CC(C)(C)NC(=O)CN(Cc1ccc2c(c1)OCO2)C(=O)CNS(=O)(=O)c1ccccc1	0	6	1	-1	11	.
COc1ccccc1/C=N/OCc1ccc(C#N)cc1	-1	3	6	0	-2	.
COc1cc2oc(-c3ccc(O)cc3)cc(=O)c2c(OC)c1O	.	.	51*	.	21	17
COc1ccc(-c2oc3ccccc3c2C(=O)Oc2ccccc2)cc1	-1	3	25	3	-14	.
COc1ccc(C(=O)Nc2cc(C)nn2-c2nc3ccccc3[nH]2)c(OC)c1	0	-12	51*	11	-10	33
O=C1/C(=C/c2ccc(N3CCOCC3)o2)SC(=Nc2ccccc2)N1CCc1c[nH]c2ccccc12	?	85*	100*	101*	-121	98*	Full FLuc ctr=4
COc1ccc(NC(=O)NNS(=O)(=O)c2ccc(OC)c(OC)c2)c(OC)c1	0	-7	27	-4	2	.
O=C(NCc1cccs1)C1CCN(c2ccc(S(=O)(=O)N3CCOCC3)cc2Cl)CC1	1	59	63*	17	24	43*	Full FLuc ctr=91*
CCOC(=O)c1ccc(N2CCOCC2)c(NS(=O)(=O)c2ccc(F)cc2)c1	0	-5	17	2	-8	.
CC(=O)Nc1ccc(Nc2nc(-c3sc(NC(C)=O)nc3C)cs2)cc1	-7	2	58*	-12	2	23
Cc1sc2ncnc(N3CCN(S(=O)(=O)c4ccc(Br)cc4)CC3)c2c1C	1	-9	14	2	-2	.
CCOc1ccc2nc(C)cc(Nc3ccc(N4CCOCC4)cc3)c2c1	0	1	50	-5	-18	19
O=C(CCCOc1ccccc1)N1CCN(c2ccccc2)CC1	-2	-16	-72	0	-51	.
NC(=O)c1cc[n+](CC(=O)NC(=O)Nc2ccccc2)cc1	0	27	3	3	.	.
N#C/C(=C\c1ccc(Cl)c([N+](=O)[O-])c1)c1ccccn1	0	0	87*	4	-41	27
Cc1c(CN(C)C)c2c(n1C)C(=O)c1ccc(Br)cc1-2	0	3	16	3	-10	.
Cc1cccc(/C(N)=N/OC(=O)c2cccc3ccccc23)c1	1	-4	100*	-1	-52	78*	Full FLuc ctr=108*
CCN(CC)c1ccc(C(=O)NNC(=O)CNC(=O)c2cccs2)cc1	0	-17	-6	-4	.	.
COc1cc(CCC(=O)OCC(=O)N2CCc3ccccc32)cc(OC)c1OC	2	-10	20	-9	3	.
CC(NC(=O)Nc1nnc(C(F)(F)F)s1)(C(F)(F)F)C(F)(F)F	0	2	95*	120*	47	59*	Full FLuc ctr=33
COc1ccc(C(=O)Nc2nc(-c3ccccn3)cs2)cc1S(=O)(=O)N1CCOCC1	0	25	49	54	.	.
O=C(C[C@@H]1C/C=C\CC[C@H](Cc2ccc(F)cc2)C(=O)OC[C@@H]2CCCN2C1=O)N[C@H](CO)Cc1ccccc1	0	11	7	-9	.	.
